About 50 (0.02%) of roughly 280,000 compounds were called active. The sample holds actives, similar compounds and a random draw of the others, so the mix is not that of the screen. Results with a measured potency or affinity are listed apart. Unmarked numbers belong to inactive results. No stated cut-off is given here; in the data, active means activation above about 50% (passing the limit was not always enough); inactive means the rest.
biological target: Kappa-type opioid receptor (Homo sapiens) (UniProt P41145); assay: kappa opioid receptor activators – cell-based, luminescence, uHTS, primary screen (AID 1777); settings: KOR beta-arrestin recruitment, at 10 µM, active compounds read high
Sequence (P41145 whole entry, looked up): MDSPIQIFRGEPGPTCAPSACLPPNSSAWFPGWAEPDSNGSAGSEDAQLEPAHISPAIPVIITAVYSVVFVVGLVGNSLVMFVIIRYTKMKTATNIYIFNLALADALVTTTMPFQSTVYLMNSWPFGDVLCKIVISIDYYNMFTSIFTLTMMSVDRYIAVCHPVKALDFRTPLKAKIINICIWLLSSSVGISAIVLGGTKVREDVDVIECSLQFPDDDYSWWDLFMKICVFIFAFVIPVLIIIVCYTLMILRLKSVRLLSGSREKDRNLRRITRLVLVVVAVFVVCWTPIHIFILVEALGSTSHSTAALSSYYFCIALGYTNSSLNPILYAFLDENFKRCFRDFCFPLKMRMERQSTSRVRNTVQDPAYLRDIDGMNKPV

`COC(=O)N1CCN(C(=O)Cc2ccc(Cl)c(Cl)c2)C(CN2CCCC2)C1` (stereo not given) was tested, and the activation was 91.3% (active).

`COc1ccc(C(CNC(=O)Cc2ccc(Cl)c(Cl)c2)N2CCCCC2)cc1` (stereo not given) and `COc1ccc(C(CNC(=O)Cc2ccc(Cl)c(Cl)c2)N(C)C)cc1` (stereo not given) are the same in activation: -2.4% for the first, -2.4% for the second.

Going from `CCN1C(=O)N(CC)C(=O)C2(Cc3ccccc3N3CCN(c4ccccc4)CC32)C1=O` (stereo not given) to `COc1ccc2nc(/N=C/c3c(O)n(-c4cccc(Cl)c4)c(=O)[nH]c3=O)sc2c1`, the activation rises from 2.7% to 2.9%.
